These results are taken from PubChem BioAssay.

Active and inactive are the calls of the source.

The subject of assay [1] is PRMT1 (protein arginine N-methyltransferase 1). Put plainly: small molecules binding arginine methyltransferase PRMT1 – biochemical, small-molecule microarray, 635 nm fluorescence, primary screen (AID 1088).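 Note: binding of Prmt1 protein to compounds spotted on small-molecule microarray slides.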 The following applies: higher = more signal.
Assay [2] is described as follows: growth effects on S. cerevisiae YJM789 – YJM789 clinical isolate, OD600, 24 h, basal, primary screen (AID 1089).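 Note: growth of clinical yeast isolate S. cerevisiae YJM 789 seeded 1000 cells per well; test concentration not given here.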 To be noted: higher = more signal, called active from +8 up or from −8 down.
Assay [3] in a line: S. pombe growth modifiers, basal conditions – strain 972, OD600, 24 h, no modulator, primary screen (AID 1090).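 Note: basal condition with compound alone and no growth modifier present; test concentration not given here.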 The following applies: S. pombe 972 growth, higher = more signal, called active from +8 up or from −8 down.
The nature of assay [4]: budding yeast growth modifiers under rapamycin – strain BY4716, OD600, 96 h, primary screen (AID 1091). Note: test concentration not given here. The following applies: S. cerevisiae BY4716 + rapamycin, higher = more signal, called active from +8 up or from −8 down.
Assay [5] has as its target Torsin-1A-interacting protein 2 (Homo sapiens) (UniProt Q8NFQ8). Put plainly: small molecules binding lysate-expressed LULL1 – cell lysate, human LULL1 lysate, 635/667 nm fluorescence, primary screen (AID 1092).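 Note: probe is lysate of COS7 cells overexpressing human LULL1; score merges per-feature 667 nm fluorescence with signal-to-noise.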 To be noted: small-molecule microarray, hLULL1 lysate binding, 635 nm fluorescence; higher = more signal.
Assay [6] in a line: optical density change of DRC41 E. coli – strain DRC41, OD650, 24 h, E. coli filamentation project, primary screen (AID 1093).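 Note: MC1000 strain lacking acrAB efflux and sulA so SOS filamentation is blocked; test concentration not given here.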 The following applies: E. coli DRC41 growth, higher = more signal, called active from +8 up or from −8 down.
A short description of assay [7]: probe aLefty2 binding to arrayed compounds – biochemical, biotinylated probe, 635/667 nm fluorescence, primary screen (AID 1094).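 Note: score merges spot fluorescence near 667 nm with spot signal-to-noise ratio.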 The following applies: small-molecule microarray, higher = more signal.
Assay [8] relates to Noggin (protein binding on small-molecule microarray). Description: small molecules binding Noggin protein – biochemical, 635/667 nm fluorescence, primary screen (AID 1095).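 Note: score merges 667 nm feature fluorescence with signal to noise over triplicate slides.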 The following applies: 635 nm fluorescence, higher = more signal.
In assay [9] the target is Neurogenic locus notch homolog protein 3 (Homo sapiens) (UniProt Q9UM47). Put plainly: small molecules binding NOTCH3 protein – biochemical, 635/667 nm fluorescence, primary screen (AID 1096). The following applies: small-molecule microarray, 635 nm fluorescence, higher = more signal.
Assay [10] is described as follows: probe aEGFR binding to arrayed compounds – biochemical, biotinylated probe, 635/667 nm fluorescence, primary screen (AID 1097).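 Note: probe is a biotinylated anti-EGFR antibody binding compounds printed on slides; score combines fluorescence near 667 nm and signal to noise of each spot.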 The following applies: small-molecule microarray, higher = more signal.
For assay [11], the system named is Plasmodium falciparum Sir2 (PF13_0152, Sir2A). Put plainly: Plasmodium falciparum Sir2A binding compounds – biochemical, small-molecule microarray, 635 nm fluorescence, primary screen (AID 1098).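 Note: score merges spot fluorescence intensity with its signal-to-noise ratio.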 The following applies: fluorescence 635 nm, higher = more signal.
Assay [12] is described as follows: probe aDKK1 binding to arrayed compounds – biochemical, biotinylated probe, 635/667 nm fluorescence, primary screen (AID 1099).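 Note: score merges 667nm spot fluorescence with signal to noise across triplicate slides; reference of the scale not given here.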 To be noted: small-molecule microarray, higher = more signal.
A short description of assay [13]: probe aCHRDL2 binding to arrayed compounds – biochemical, biotinylated probe, 635/667 nm fluorescence, primary screen (AID 1100). The following applies: small-molecule microarray, higher = more signal.
Assay [14] can be described thus: change in splice reporter luminescence, either direction, cell-based, HEK293, spliceosome inhibition project, primary screen (AID 1101).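 Note: HEK293 cells carrying a splicing-competent luciferase reporter gene; test concentration not given here.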 To be noted: HEK293 splicing luciferase reporter, 24 h, higher = more signal, called active from +8 up or from −8 down.
Assay [15] deals with Fibroblast growth factor 10 (Homo sapiens) (UniProt O15520). Description: compounds binding fibroblast growth factor 10 – biochemical, small-molecule microarray, 635 nm fluorescence, primary screen (AID 1102). To be noted: FGF10 binding, fluorescence 635 nm, higher = more signal.
Assay [16] deals with glycogen synthase kinase-3 (GSK3A per assay name; protocol says GSK3B). Put plainly: compounds binding glycogen synthase kinase-3 – biochemical, small-molecule microarray, 635 nm fluorescence, GSK3A, primary screen (AID 1103). Note: the record names both GSK3A and GSK3B. To be noted: fluorescence 635 nm, higher = more signal.
The target in assay [17] is Epidermal growth factor receptor (Homo sapiens) (UniProt P00533). Description: compounds binding epidermal growth factor receptor – biochemical, small-molecule microarray, 635 nm fluorescence, primary screen (AID 1104).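 Note: score merges 667 nm emission intensity with spot signal to noise over triplicate slides.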 The following applies: EGFR binding, higher = more signal.
Assay [18] addresses Follistatin-related protein 3 (Homo sapiens) (UniProt O95633). Description: compounds binding follistatin-related protein 3 – biochemical, small-molecule microarray, 635 nm fluorescence, primary screen (AID 1105).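 Note: score merges emission near 667 nm and signal to noise per printed spot across three slides.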 To be noted: FSTL3 binding, higher = more signal.
Assay [19] addresses Dickkopf-related protein 1 (Homo sapiens) (UniProt O94907). Description: small molecules binding DKK1 protein – biochemical, small-molecule microarray, 635 nm fluorescence scan, primary screen (AID 1106).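 Note: score merges emission near 667 nm with signal to noise over three replicate slides.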 To be noted: higher = more signal.
Assay [20] has as its system Inhibin beta A chain (activin A). Description: small molecules binding activin A – biochemical, small-molecule microarray, 635 nm fluorescence scan, primary screen (AID 1107).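 Note: mouse activin A protein probed at 4.33 µg/mL on printed slides; score merges bound-protein fluorescence near 667 nm with spot signal-to-noise.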 To be noted: INHBA, higher = more signal.

Torsin-1A-interacting protein 2 (Homo sapiens), sequence (Q8NFQ8 whole entry, looked up): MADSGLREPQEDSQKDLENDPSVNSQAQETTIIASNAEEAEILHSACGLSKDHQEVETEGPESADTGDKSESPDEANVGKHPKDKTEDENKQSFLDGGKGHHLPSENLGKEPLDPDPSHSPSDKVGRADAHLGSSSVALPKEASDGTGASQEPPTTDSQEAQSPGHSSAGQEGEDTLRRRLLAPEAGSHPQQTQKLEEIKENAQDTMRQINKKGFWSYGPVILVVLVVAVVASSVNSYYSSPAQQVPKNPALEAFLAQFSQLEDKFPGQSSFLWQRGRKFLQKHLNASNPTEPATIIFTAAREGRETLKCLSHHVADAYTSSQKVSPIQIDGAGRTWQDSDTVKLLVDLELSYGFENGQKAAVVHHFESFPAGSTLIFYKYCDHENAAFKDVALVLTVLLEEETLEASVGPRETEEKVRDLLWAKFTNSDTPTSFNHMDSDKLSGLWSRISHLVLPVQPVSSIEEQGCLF
Follistatin-related protein 3 (Homo sapiens), sequence (O95633 whole entry, looked up): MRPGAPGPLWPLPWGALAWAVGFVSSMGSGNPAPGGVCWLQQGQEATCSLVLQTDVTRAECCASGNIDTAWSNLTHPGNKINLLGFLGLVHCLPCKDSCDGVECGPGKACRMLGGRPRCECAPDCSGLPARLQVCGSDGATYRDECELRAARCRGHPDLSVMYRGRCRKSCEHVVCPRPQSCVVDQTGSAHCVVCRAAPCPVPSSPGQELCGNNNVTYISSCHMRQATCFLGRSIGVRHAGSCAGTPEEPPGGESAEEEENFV
Neurogenic locus notch homolog protein 3 (Homo sapiens), sequence (Q9UM47 whole entry, looked up): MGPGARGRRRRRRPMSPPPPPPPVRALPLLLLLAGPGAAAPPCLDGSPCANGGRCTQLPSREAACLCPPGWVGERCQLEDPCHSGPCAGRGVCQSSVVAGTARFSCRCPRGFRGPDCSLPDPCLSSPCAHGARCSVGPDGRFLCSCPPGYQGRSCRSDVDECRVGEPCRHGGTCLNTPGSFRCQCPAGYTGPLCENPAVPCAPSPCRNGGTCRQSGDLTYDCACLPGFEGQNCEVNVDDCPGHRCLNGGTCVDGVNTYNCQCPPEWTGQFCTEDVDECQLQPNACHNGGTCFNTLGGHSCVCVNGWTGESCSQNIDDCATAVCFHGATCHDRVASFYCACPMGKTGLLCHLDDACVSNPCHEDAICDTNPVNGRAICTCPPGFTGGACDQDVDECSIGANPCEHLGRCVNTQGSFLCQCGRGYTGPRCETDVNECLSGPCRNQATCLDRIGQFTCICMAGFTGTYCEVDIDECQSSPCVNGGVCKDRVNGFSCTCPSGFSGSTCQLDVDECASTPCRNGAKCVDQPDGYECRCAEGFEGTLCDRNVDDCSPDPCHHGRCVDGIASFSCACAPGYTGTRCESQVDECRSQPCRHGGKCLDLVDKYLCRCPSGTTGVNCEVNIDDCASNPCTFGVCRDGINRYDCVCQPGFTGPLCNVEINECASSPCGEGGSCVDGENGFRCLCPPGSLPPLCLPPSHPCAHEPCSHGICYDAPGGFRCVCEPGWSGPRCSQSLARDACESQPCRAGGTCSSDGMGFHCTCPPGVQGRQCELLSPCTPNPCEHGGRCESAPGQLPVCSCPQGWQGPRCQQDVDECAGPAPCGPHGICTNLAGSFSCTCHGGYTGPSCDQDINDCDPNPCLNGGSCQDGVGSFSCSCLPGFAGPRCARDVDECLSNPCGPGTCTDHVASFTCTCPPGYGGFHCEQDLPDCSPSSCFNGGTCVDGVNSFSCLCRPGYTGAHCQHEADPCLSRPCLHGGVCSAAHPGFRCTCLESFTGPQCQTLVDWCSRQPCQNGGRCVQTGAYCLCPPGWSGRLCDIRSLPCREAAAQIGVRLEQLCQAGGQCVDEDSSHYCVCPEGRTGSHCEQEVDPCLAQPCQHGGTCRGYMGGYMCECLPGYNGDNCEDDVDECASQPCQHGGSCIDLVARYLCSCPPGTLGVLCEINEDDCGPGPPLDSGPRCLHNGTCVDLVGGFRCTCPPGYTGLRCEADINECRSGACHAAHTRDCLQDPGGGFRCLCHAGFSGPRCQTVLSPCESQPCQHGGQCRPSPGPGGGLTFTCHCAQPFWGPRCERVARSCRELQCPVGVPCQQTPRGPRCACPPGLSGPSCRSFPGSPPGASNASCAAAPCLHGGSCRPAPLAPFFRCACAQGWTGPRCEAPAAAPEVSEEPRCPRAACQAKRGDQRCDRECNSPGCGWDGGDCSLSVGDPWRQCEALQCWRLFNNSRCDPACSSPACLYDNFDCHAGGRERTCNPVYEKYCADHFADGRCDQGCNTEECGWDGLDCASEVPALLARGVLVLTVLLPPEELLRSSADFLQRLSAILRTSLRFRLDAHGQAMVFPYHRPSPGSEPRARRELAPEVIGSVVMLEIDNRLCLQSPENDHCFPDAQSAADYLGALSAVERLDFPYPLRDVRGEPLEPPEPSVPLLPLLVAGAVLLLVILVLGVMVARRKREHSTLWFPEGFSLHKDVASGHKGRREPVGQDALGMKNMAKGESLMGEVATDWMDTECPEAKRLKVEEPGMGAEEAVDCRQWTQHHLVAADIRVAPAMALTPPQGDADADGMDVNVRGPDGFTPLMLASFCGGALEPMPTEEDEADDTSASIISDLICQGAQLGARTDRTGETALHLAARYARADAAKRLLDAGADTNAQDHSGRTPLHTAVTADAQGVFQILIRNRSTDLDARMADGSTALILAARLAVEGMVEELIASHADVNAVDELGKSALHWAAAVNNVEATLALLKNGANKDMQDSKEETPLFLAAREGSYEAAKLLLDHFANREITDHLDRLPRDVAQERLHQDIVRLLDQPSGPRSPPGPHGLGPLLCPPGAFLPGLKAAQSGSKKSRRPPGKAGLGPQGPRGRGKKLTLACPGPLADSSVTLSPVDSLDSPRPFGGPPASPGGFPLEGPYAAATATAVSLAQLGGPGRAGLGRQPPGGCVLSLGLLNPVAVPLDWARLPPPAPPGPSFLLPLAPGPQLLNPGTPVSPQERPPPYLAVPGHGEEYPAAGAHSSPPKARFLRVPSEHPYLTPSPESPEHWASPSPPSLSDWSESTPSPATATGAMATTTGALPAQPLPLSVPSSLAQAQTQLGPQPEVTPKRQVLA
Epidermal growth factor receptor (Homo sapiens), sequence (P00533 whole entry, looked up): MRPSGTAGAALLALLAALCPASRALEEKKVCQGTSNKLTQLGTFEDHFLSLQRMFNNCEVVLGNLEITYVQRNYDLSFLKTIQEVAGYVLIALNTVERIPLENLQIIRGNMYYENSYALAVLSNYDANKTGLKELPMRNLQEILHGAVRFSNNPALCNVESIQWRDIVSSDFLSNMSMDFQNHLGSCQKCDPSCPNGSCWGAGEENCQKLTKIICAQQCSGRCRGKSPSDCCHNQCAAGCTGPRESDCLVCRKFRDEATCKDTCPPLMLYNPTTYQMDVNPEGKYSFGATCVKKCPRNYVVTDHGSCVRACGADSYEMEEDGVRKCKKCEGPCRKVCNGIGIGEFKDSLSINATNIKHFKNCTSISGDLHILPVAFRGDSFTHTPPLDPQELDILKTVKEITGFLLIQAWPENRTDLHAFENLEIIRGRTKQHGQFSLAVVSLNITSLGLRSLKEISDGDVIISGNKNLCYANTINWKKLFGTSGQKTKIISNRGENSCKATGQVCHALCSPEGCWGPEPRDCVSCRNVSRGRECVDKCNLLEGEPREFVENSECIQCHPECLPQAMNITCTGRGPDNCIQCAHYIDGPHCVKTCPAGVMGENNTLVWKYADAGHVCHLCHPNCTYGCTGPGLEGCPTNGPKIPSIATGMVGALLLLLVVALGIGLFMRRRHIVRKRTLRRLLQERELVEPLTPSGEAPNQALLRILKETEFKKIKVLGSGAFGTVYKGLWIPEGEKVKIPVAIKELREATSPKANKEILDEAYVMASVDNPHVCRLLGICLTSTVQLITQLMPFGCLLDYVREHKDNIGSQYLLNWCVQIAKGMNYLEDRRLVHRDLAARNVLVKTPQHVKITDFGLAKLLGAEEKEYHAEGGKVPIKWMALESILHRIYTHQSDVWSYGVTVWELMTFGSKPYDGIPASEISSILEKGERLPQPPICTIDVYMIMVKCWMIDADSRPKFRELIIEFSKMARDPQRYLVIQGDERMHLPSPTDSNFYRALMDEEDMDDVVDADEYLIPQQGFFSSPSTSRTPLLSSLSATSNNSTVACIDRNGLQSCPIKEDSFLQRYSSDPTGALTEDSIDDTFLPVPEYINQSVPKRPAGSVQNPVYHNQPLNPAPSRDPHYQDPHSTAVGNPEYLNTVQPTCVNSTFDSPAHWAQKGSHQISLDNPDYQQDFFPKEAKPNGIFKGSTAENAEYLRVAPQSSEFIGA
Dickkopf-related protein 1 (Homo sapiens), sequence (O94907 whole entry, looked up): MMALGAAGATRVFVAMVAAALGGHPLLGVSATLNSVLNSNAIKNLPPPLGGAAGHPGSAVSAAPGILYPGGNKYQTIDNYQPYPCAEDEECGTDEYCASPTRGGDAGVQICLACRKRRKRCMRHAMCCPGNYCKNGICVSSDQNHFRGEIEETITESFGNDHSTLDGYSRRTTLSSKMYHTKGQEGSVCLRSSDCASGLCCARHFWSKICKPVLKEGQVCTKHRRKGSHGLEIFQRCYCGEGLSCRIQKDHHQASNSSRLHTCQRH
Fibroblast growth factor 10 (Homo sapiens), sequence (O15520 whole entry, looked up): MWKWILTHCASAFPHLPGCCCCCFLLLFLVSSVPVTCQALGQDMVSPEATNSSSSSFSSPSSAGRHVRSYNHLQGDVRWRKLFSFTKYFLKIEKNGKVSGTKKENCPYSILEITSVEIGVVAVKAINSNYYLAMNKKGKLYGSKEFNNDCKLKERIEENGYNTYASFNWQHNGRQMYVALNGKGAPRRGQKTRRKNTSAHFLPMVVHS

Turning to `COCOc1ccc(Br)cc1C(=O)[C@@H]1O[C@H]1c1cccc(OC)c1`, the composite z-score in [1] was -0.0021; in assay [5] it was 0.497; in assay [7] it was -0.142; in [8], 0.455; in assay [9], 0.257; in assay [10] it was -0.112. Further, the composite z-score is 0.82 in assay [11]; -0.0616 in [12]; -0.0631 in [13]; 0.152 in assay [15]; 0.117 in [16]; 0.284 in assay [17]. Besides, the composite z-score in assay [18] was found to be 0.16; in assay [19] it was 0.219; in assay [20], 0.849. For the same molecule, the z-score was -1.33 (inactive) in assay [2]; -6.67 (inactive) in assay [3]; -0.822 (inactive) in assay [4]; 1.58 (inactive) in assay [6]; -0.455 (inactive) in assay [14].

Regarding `C#CCCCON=C1C[C@@H](O)[C@@H](O)[C@@H]2[C@@H]3C(=O)N(c4ccc(F)cc4F)C(=O)[C@@H]3CC[C@@H]12`, the composite z-score was 0.108 in [1]; -0.261 in assay [5]; -0.124 in assay [7]; 0.561 in [8]; 0.0521 in [9]; -0.112 in assay [10]. The composite z-score is 0.191 in [11]; -0.19 in assay [12]; -0.71 in [13]; -0.0402 in assay [15]; 0.225 in assay [16]; 0.259 in assay [17]. Besides, the results for the composite z-score in [18], in assay [19] and in [20] were 0.218, 0.302 and -0.263, respectively. In addition, the z-score was -0.326 (inactive) in assay [2]; -0.117 (inactive) in [3]; -1.3 (inactive) in [4]; 0.336 (inactive) in [6]; 0.0714 (inactive) in assay [14].

Consider `O=C(NN=C1C[C@@H](O)[C@@H](O)[C@@H]2[C@@H]3C(=O)N(C4CCCCC4)C(=O)[C@@H]3CC[C@H]12)OCc1ccccc1`, for which the composite z-score in [1] was -0.511; in [5], 0.352; in [7], -0.0239; in assay [8] it was -0.177; in assay [9] it was -0.0963; in [10], -0.0461. Moreover, the composite z-score was found to be 0.0222 in assay [11]; 0.691 in [12]; 1.07 in assay [13]; 0.836 in assay [15]; 0.0816 in [16]; 0.554 in assay [17]. Moreover, the composite z-score was -0.483 in [18], -0.504 in assay [19] and -0.0726 in assay [20]. In addition, the z-score in [2] was 0.298 (inactive); in assay [3], 0.267 (inactive); in assay [4], 0.799 (inactive); in [6] it was -0.0442 (inactive); in [14] it was -0.177 (inactive).

On to `CC(CCN1CCCc2nc(C)c(C)cc21)=NO[C@@H](C)c1cc(-c2c(C)cc(C)cc2C)no1`, for which the composite z-score was 0.684 in [1]; 1.33 in [5]; -0.0512 in assay [7]; 0.308 in assay [8]; 0.635 in assay [9]; -0.0873 in assay [10]. The composite z-score in assay [11] is 0.739; in assay [12], 0.0311; in [13] it was -0.648; in assay [15], 0.322; in [16], 0.525; in [17], -0.0398. Also, the results for the composite z-score in [18], in [19] and in assay [20] were 0.293, 0.41 and 0.881, respectively. The z-score was 0.0024 (inactive) in assay [2]; -2.18 (inactive) in assay [3]; -0.381 (inactive) in [4]; 1.74 (inactive) in [6]; -0.408 (inactive) in assay [14].

Take `CC(=O)Nc1ccc([C@@H]2N[C@H](C(=O)O)CC[C@H]2C)cc1`: the composite z-score is 0.0579 in [1]; 0.184 in [5]; -0.139 in assay [7]; 0.399 in assay [8]; 0.626 in [9]; -0.0493 in [10]. For the same molecule, the composite z-score is 0.136 in [11]; -0.108 in assay [12]; -0.401 in assay [13]; 0.32 in [15]; 0.461 in [16]; 0.546 in assay [17]. The figures for the composite z-score in assay [18], in assay [19] and in assay [20] were 0.409, 0.444 and 0.133, respectively. In addition, the z-score in [2] is 0.216 (inactive); in assay [3] it was -0.228 (inactive); in [4], 0.634 (inactive); in assay [6], 0.622 (inactive); in assay [14], 0.303 (inactive).
